# Compounds with a hit are over-represented: about 3.3% of the library has one in this group of screens.
# YjeE inh: displaces an ADP probe from E. coli YjeE (TsaE); P0AF67; purified YjeE enzyme, qHTS inhibition assay; Potency, µM; 71,000 tested, 0.05% active; AID 605
#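 Fluorescence polarization of a BODIPY Texas Red–ADP probe (2 uM) bound to purified YjeE (10 uM) was read after 15 min room-temperature incubation with compounds. Loss of polarization marks inhibitors; ADP serves as titrated control.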
# DNA Pol III inh: DNA polymerase III holoenzyme inhibition | reconstituted DNA polymerase III holoenzyme replication, biochemical | Potency, µM (doses to about 57.1 µM), without a hit: top-dose activity change, negative = inhibition | 71,000 tested, 0.25% active; note: potency is the fitted concentration of half-maximal effect; % is set by controls: 0 for no effect and ±100 for the full control effect
#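 Reconstituted *E. coli* holoenzyme (0.35 nM Pol III, 1 nM beta, 154 nM SSB, 2 nM primase) was preincubated with compound for 15 min at RT. Synthesis on 1.4 nM ssM13Gori ran 35 min, then was stopped with PicoGreen/EDTA and read as dsDNA fluorescence.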
# Tau fil binding: binders of human tau filaments; 71,000 tested, 2% active; Potency, µM (top dose mostly 57.1 µM), without a hit: at the top dose activity change, negative = inhibition; P10636; recombinant tau filaments, thioflavin S fluorescence, 15 h; filaments grown with octadecylsulfate alongside compound;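 note: potency is the fitted concentration of half-maximal effect; % is set by controls: 0 for no effect and ±100 for the full control effect; actives lower thioflavin S fluorescence by blocking filaments or displacing dye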
#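 Thioflavine S fluorescence (ex 450, em 510 nm) reports filaments formed from 1 uM human tau plus 30 uM ODS over 15 h at 37 C (10 mM HEPES pH 7.4, 100 mM NaCl, 5 mM DTT); compounds displacing dye or blocking filaments lower signal.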
# 15-hLO inh: blocks human 15-lipoxygenase activity. P16050. purified 15hLO-1, xylenol orange hydroperoxide absorbance. Potency, µM (titrated, usually from 57.1 µM), inactives show at the highest dose activity change, negative = inhibition, usual class: inhibitors. 74,000 tested, 1.4% active; note: potency is the fitted concentration of half-maximal effect; % is set by controls: 0 for no effect and ±100 for the full control effect; nearly all actives have a fitted effect of over 55% in size
#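 Quantitative HTS in 25 mM Hepes pH 7.5 containing 0.01% Triton X-100: human 15hLO-1 at 40 nM, arachidonic acid at 50 uM, 6 min turnover. Product quantified via ferrous oxidation/xylenol orange, 573:405 nm absorbance ratio.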
# BRCT PPI green: blocks human BRCA1 BRCT binding to phosphopeptide, green readout; P38398; BRCA1 BRCT-phosphopeptide binding, green fluorescence polarization; Potency, µM (top dose mostly 76.9 µM), inactives show at the highest dose activity change, negative = inhibition, usual class: inhibitors; 75,000 tested, 0.05% active; AID 875;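 note: potency is the fitted concentration of half-maximal effect; plate controls were peptide without protein for full effect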
#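 Fluorescence polarization: His-tagged BRCT (~35 kDa BRCA1 C-terminus, 250 nM) bound to 100 nM fluorescein-labeled phosphorylated 10-aa BACH1 peptide, pH 7.3 phosphate buffer with DTT and Tween 20. Compounds incubated 12 min at room temperature; inhibition read as lowered polarization.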
# BRCT inh red: BRCT-phosphoprotein interaction inhibition (red fluorophore); P38398; 75,000 tested, 0.03% active; AID 892; BRCT-phosphopeptide binding, red fluorescence polarization; Potency, µM (titrated, usually from 76.9 µM), without a hit: top-dose activity change, negative = inhibition, usual class: inhibitors; note: % is set by controls: 0 for no effect and ±100 for the full control effect
#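 Rhodamine-labelled pBACH1 10-mer (100 nM) bound to BRCT domain (100 nM) at pH 7.3; compounds incubated 12 min room temperature, polarization read. Free peptide defines full inhibition; unlabelled decapeptide titrated as control.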
# Starred values were filed as active, the others as inactive; i = inactive; ? = inconclusive; . = no result given; [ ] = another dose, or the depositor's remark. Calls come from the whole dose curve; as a rule, active = well fitted curve in the direction sought with a large enough effect; inconclusive = small, poorly fitted or top-dose-only effect, or another doubt; inactive = no such curve, though single readings can be large; an effect the other way counts as inactive or inconclusive.
SMILES,YjeE inh,DNA Pol III inh,Tau fil binding,15-hLO inh,BRCT PPI green,BRCT inh red
O=C(CSc1nnc(-c2ccccc2)o1)c1nnc(-c2ccccc2)o1,i,0%,4µM*,20µM*,10%,0%
COc1ccccc1N1C(=O)CC(Nc2ccc(N3CCOCC3)cc2)C1=O (stereo unspecified),i,-7%,-27%,13µM*,-3%,0%
NCCC1([N+](=O)[O-])CCNCC1,i,-15%[11.4 µM],-4%[11.4 µM],24%[11.4 µM],1%[15.4 µM],0%[15.4 µM]
O=c1c(-c2cc(F)cc(F)c2)nc2cnc(N3CCNCC3)nc2n1Cc1ccc(F)cc1,?,1%,4µM*,-10%,2%,1%
O=C(Nc1cccc(Cl)c1)Nc1ccc2c(c1)OCO2,i,0%,13µM*,-15%,1%,-1%
CSc1ccc(C2NC(=O)c3c(sc4c3CCN(C)C4)N2)cc1 (stereo unspecified),i,4%,?,?,21%,-2%
S=C(c1ccc(N2CCCC2)cc1)N1CCCCC1,i,-4%,32µM*,?,0%,-1%
O=C(Nc1cnn(Cc2ccc(F)cc2)c1)c1cc2nc(-c3ccco3)cc(C(F)(F)F)n2n1,i,-1%,16µM*,-13%,-2%,0%
COc1ccc(NC(=O)Nc2ccc3nccnc3c2)cc1,i,-4%[11.4 µM],3.2µM*,2%[11.4 µM],-1%,1%
CC(=O)NCCN=Cc1sc2ccccc2c1O,.,.,.,-10%,-1%,0%
COc1cc(OC)c2c(=O)c(-c3ccc4c(c3)OCO4)coc2c1,.,.,.,1%,-2%,-1%
O=C(Nc1cccc2nsnc12)C1CC(=O)N(c2ccccc2)C1 (stereo unspecified),i,-6%,20µM*,-22%,-5%,-4%
O=C(COC(=O)c1ccccn1)Nc1ccccc1Cl,i,-3%,-9%,1%,1%,-2%
N=c1c(C(=O)NCc2ccco2)cc2c(=O)n3ccccc3nc2n1Cc1ccccc1,i,0%,?,?,10%,0%
COc1ccc(C(=N/O)/C(=N/O)c2ccc(OC)cc2)cc1,i,-6%,-16%,-10%,-1%,1%
COc1cc(O)c2c(=O)cc(-c3ccccc3)oc2c1,i,-3%,32µM*,-3%[25.6 µM],-3%,-1%
Cc1cc(=O)n2[nH]c(C)c(-c3ccccc3)c2n1,i,0%,10%,11%,-1%,0%
Cc1cc(N2CCN(c3nc(N4CCOCC4)nc4ccccc34)CC2)c2ccccc2n1,i,-21%,-8%,7%,-1%,0%
CCC1=C2CC[C@H]3C(=O)NC(=O)[C@H]3[C@H]2[C@@]2(C)C(=NCCOC)OC(=O)N2C1=O,.,.,.,.,-1%,0%
Cc1ccsc1C1NC(=O)c2c(sc3c2CCN(C)C3)N1 (stereo unspecified),i,4%,i,?,22%,-2%
Cc1ccc(Oc2ccc(NC(=O)c3ccco3)cc2)cc1,i,6%,-14%,?,4%,-1%
Cc1cc2cc(CNC(=O)c3cccs3)ccc2n1C,i,-10%,25µM*,16µM*,-2%,-10%
COc1cccc(Nc2ncc3nc(-c4cc(F)cc(F)c4)c(=O)n(CCC#N)c3n2)c1,i,3%,0.79µM*,0%,28%,0%
CCN(CCO)CCCC(C)Nc1ccnc2cc(Cl)ccc12 (stereo unspecified),.,.,.,3%,-3%[3.08 µM],-2%
c1ccc(-c2nn3c(Cn4nnc5ccccc54)nnc3s2)cc1,i,-3%,-6%,?,1%,-2%
SMILES,YjeE inh,DNA Pol III inh,Tau fil binding,15-hLO inh,BRCT PPI green,BRCT inh red
O=C(c1cc(-c2ccco2)on1)N1CCc2ccccc2C1,i,0%,?,16µM*,3%,0%
CO[C@H]1COC(=O)[C@H](C)COC(=O)[C@@H](OCc2ccccc2)/C=C\[C@@H]1C,.,.,.,3%[11.4 µM],0%[15.4 µM],1%[15.4 µM]
Cc1ccc(N=Nc2c(O)ccc3cc(S(=O)(=O)O)ccc23)cc1,i,-8%[11.4 µM],3.2µM*,-8%[11.4 µM],-2%[15.4 µM],1%[15.4 µM]
COC(c1ccccc1Br)C(C)/C=C/CCO (stereo unspecified),.,.,.,1.6µM*,-3%[15.4 µM],0%[15.4 µM]
COc1ccc(-c2nc3cnc(Oc4cccc(Cl)c4)nc3n(C3CC3)c2=O)cc1,i,-1%,16%,3%,0%,-1%
COC(=O)NC(/C(C(=O)OC)=C(\C)NCc1ccccc1)c1ccc(Cl)cc1 (stereo unspecified),.,.,.,8%[11.4 µM],-2%[15.4 µM],0%[15.4 µM]
Cc1c2oc3c(C)ccc(C(=O)N[C@@H]4C(=O)N[C@H](C(C)C)C(=O)N5CCC[C@H]5C(=O)N(C)CC(=O)N(C)[C@@H](C(C)C)C(=O)O[C@@H]4C)c3nc-2c(C(=O)N[C@@H]2C(=O)N[C@H](C(C)C)C(=O)N3CCC[C@H]3C(=O)N(C)CC(=O)N(C)[C@@H](C(C)C)C(=O)O[C@@H]2C)c(N)c1=O,i,0.02µM*,43%,13µM*,0%,-5%
N#Cc1cc2sc3nnc(-c4ccncc4)n3c2cc1C#N,i,-11%,7.9µM*,2%,-1%,-8%
O=C(O)c1cccc(N=Nc2c(S(=O)(=O)O)ccc3c2C(=O)c2ccccc2C3=O)c1O,i,-8%[11.4 µM],3.2µM*,-11%[11.4 µM],-2%[15.4 µM],-2%[15.4 µM]
O=C(Nc1ccc2c(c1)OCO2)C1CCCN(c2nc3ccccc3s2)C1 (stereo unspecified),?,-23%,13µM*,?,-4%,-21%
CCN(CC)c1ccc(NC(=O)c2nc3nc(C)cc(C(F)F)n3n2)cc1,i,-3%,16µM*,-12%,-1%,2%
c1cncc(-c2nn3c(Cn4cnc5ccccc54)nnc3s2)c1,i,-5%,-10%,4µM*,3%,-4%
CC(C)C(=O)N1CCN(c2ccc(NC(=O)c3ccc(Br)o3)cc2)CC1,i,-3%,-8%,6%,-3%,1%
Cc1cccc2cc3c(N)c(C(=O)N4CCOCC4)sc3nc12,i,-15%,-25%,?,2%,0%
O=c1ccnc(SCc2ccc(Cl)cc2)[nH]1,i,3%[11.4 µM],2%[11.4 µM],-3%[11.4 µM],-2%[15.4 µM],0%[15.4 µM]
Cc1cc(C)n2nc(C(=O)Nc3ccc4c(c3)OCO4)nc2n1,i,4%,32µM*,-11%,0%,0%
Cc1nc2cncnc2n(Cc2ccccc2)c1=O,i,-10%,-28%,7%,-1%,3%
COCCn1c(=O)c(-c2cc(F)cc(F)c2)nc2cnc(Oc3ccc(OC)cc3)nc21,i,-6%,16µM*,-11%,-2%,-1%
CCOC(=O)c1c(OCC)[nH]c2c1cc(O)c1ccccc12,i,-9%,-22%,7.9µM*,-2%,-1%
